# Screening data deposited in PubChem by several laboratories.
# NTR1 ag: agonists of human neurotensin receptor NTR1 | NTR1-U2OS beta-arrestin-GFP spot imaging, agonist mode | actives 0.17% (n = 330,000) | P30989 | AID 493036 | activation, % at 20 µM;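 active means activation at or above 40% of the spot to cytoplasm intensity ratio, with at least 20 cells analyzed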
# TLR9-MyD88 block: blocks human TLR9 binding to MyD88. Q9NR96+Q99836. CHO BLA complementation TLR9-MyD88, CCF4 FRET ratio. inhibition, % at 4.98 µM. actives 0.21% (n = 340,000). AID 504734;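 active means inhibition above the mean over all tested compounds plus 3 SD, cut at about 21% in these data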
# TLR4 MyD88 comp: TLR4-MyD88 interaction inhibition in cells; O00206+Q99836; HeLa CL3-4 TLR4/MyD88 BLA complementation, FRET ratio; inhibition, % at 8.4 µM; actives 0.18% (n = 200,000); AID 861; in the data active means inhibition above about 25%
# ABHD5 PLIN5 PPI: inhibitors of human ABHD5-perilipin-5 interaction; Q00G26+Q8WTS1; Split G. princeps luciferase complementation, luminescence, 4 h; inhibition, % at 4 µM; actives 0.78% (n = 360,000); AID 602281;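 active means inhibition above the mean inhibition across every tested compound plus 3 SD, cut at about 22% in these data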
# Beta2AR agonist: agonists of human beta-2 adrenergic receptor inducing internalization; actives 0.43% (n = 340,000); Am2.2-beta2AR cells, FAP receptor internalization, flow cytometry; P07550; AID 504454; response, % (no concentration beside the values);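 active means response above a set limit, near 3 SD of response in nonfluorescent compounds, cut at about 42% in these data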
# NOD2 RIPK2 PPI: NOD2-RIPK2 protein interaction inhibition; O43353; CHO BLA complementation NOD2-RIPK2, CCF4 ratio; inhibition, % at 4.98 µM; actives 0.38% (n = 360,000); in the data active means inhibition above about 21%
# TLR4 MyD88 cnf: confirmation of human TLR4-MyD88 binding inhibitors; shares compounds with TLR4 MyD88 comp; HeLa CL3-4 BLA complementation, CCF4 FRET ratio; inhibition, % at 8.4 µM; actives 50% (n = 350); AID 941;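 active means mean inhibition across three repeat runs above about 25% carried over from the earlier screen, limit read from the data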
# BLA inh HeLa: beta-lactamase inhibition flagged in TLR4-MyD88 counter-screen; shares compounds with TLR4 MyD88 comp; HeLa BLA reporter, CCF4 FRET ratio; inhibition, % at 8.4 µM; actives 63% (n = 350); AID 1237;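 active means mean inhibition over three repeats above about 26% taken from the earlier screen, limit read from the data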;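 further: HeLa cells stably expressing beta-lactamase reporter as counterscreen for TLR4-MyD88 inhibitors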
# NTR1 ag conf: NTR1 (human) agonism, confirmed. NTR1-U2OS beta-arrestin-GFP translocation imaging. activation, % at 20 µM. actives 38% (n = 480). shares compounds with NTR1 ag;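 active means mean activation at 20 µM of at least 40%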
# TLR9-MyD88 conf: TLR9-MyD88 interaction inhibition, confirmation | inhibition, % at 4.98 µM | AID 540250 | CHO TLR9/MyD88 BLA complementation, CCF4 FRET ratio | shares compounds with TLR9-MyD88 block | actives 51% (n = 680);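 active means mean inhibition across three repeats above about 21% taken from the earlier screen, limit read from the data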;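 further: blue over green emission ratio reports constitutive TLR9 MyD88 association via BLA complementation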
# BLA counter: counter-screen for TLR9-MyD88 inhibitors: non-selective beta-lactamase inhibitors | shares compounds with TLR9-MyD88 block | CHO-BLA cells, CCF4 FRET ratio, BLA reporter | inhibition, % at 4.98 µM | actives 7% (n = 680) | AID 540251;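 active means mean inhibition above a 50% cutoff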;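 further: counterscreen of TLR9-MyD88 hits on CMV-driven BLA in CHO-K1 cells; higher means less blue over green ratio so more BLA blockade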
# TLR9 CHO tox: counter-screen for TLR9-MyD88 inhibitors: cytotoxicity in CHO cells. shares compounds with TLR9-MyD88 block. luminescence. inhibition, % at 4.98 µM. actives 39% (n = 680); in the data active means inhibition above about 11%
# Hits are given with their value; – = inactive; · = not tested or not shown. Only some compounds are listed: those with a hit (about 1.5% of all), similar ones and a draw of the others.
SMILES,NTR1 ag,TLR9-MyD88 block,TLR4 MyD88 comp,ABHD5 PLIN5 PPI,Beta2AR agonist,NOD2 RIPK2 PPI,TLR4 MyD88 cnf,BLA inh HeLa,others
COc1ccc(C(C)C)cc1-c1cncc(NC(C)=O)n1,·,·,·,–,·,–,·,·,
COc1cc2c3nnc(-c4ccccc4)c-3cn(Cc3ccccc3F)c2cc1OC,114.9,·,33.3,·,·,·,–,30.8,NTR1 ag conf=90.1
Fc1cccc(-c2nnn3c2nc(Cl)c2ccccc23)c1,·,–,34.6,–,–,–,57.9,40.8,
CC(=O)Nc1ccc(NC(=O)CSc2ncc(C(=O)Nc3ccc(Cl)cc3)c(=O)n2C)cc1,–,–,·,–,–,–,·,·,
COc1ccc(/C=N/Nc2cc(C)nc3ccc(OC)cc23)c(OC)c1,–,–,·,–,–,–,·,·,
COc1cccc(CC(=O)Nc2nccs2)c1,–,–,25.8,–,–,–,–,–,
CCSc1nnc(-c2sc3nnc(-c4ccccc4)c(-c4ccccc4)c3c2N)o1,–,–,40.0,–,–,–,46.7,80.0,
Oc1sc(C=Nc2ccccc2)c2ccccc12,–,–,27.2,–,–,–,–,39.3,
COc1cc(OC)cc(C(=O)NC(=S)NCCc2ccccc2)c1,–,–,–,–,–,–,·,·,
O=C(NC1CCCCC1)C(c1ccncc1)n1c(=O)c(-c2ccccc2)nc2ccccc21 (centres undefined),·,·,·,–,·,–,·,·,
CCC(c1ccc(O)c(O)c1)C(CC)c1ccc(O)c(O)c1 (centres undefined),·,–,·,–,–,–,·,·,
Cc1cccc(NC2=Nc3ccccc3N3C2=Nc2c(c(C)nn2-c2ccccc2)C3c2ccc(O)c(O)c2)c1 (centres undefined),–,30.4,61.7,–,–,–,52.4,85.2,TLR9-MyD88 conf=47.1;BLA counter=55.1;TLR9 CHO tox=–
COc1ccccc1N1CCN(C(=O)COc2cc(C)cc(C)c2)CC1,–,–,26.2,–,–,–,–,–,
CN(O)/C=C1\C(=O)Nc2ccccc21,–,–,–,–,–,–,·,·,
COc1c2ccccc2nn1C(C)C,·,·,·,–,·,–,·,·,
COc1cc2sc(-c3ccc(S(C)(=O)=O)cc3)c(C(=O)NCCCCO)c2cc1OC,–,–,·,–,–,–,·,·,
COc1ccc(CS(=O)(=O)/C(Cl)=C(/Cl)C(=O)Nc2ccc(OC)nc2)cc1,–,31.0,25.1,41.0,48.2,73.0,–,–,TLR9-MyD88 conf=32.3;BLA counter=–;TLR9 CHO tox=100.3
COc1ccc(/C=C/C(=O)Oc2ccc(C)c(C)c2)cc1OC,–,–,–,–,–,–,·,·,
COc1cccc(-c2nc(-c3ccc(NC(=O)c4cccnc4)cc3)no2)c1,–,–,–,–,–,–,·,·,
COC(=O)c1ccc(-n2c(C)cc(C(=O)CCl)c2C)cc1,–,–,25.5,–,–,–,–,–,
Cc1c(N2C(=O)/C(=C\C3CC=CCC3)SC2=S)c(=O)n(-c2ccccc2)n1C (centres undefined),–,–,25.2,–,–,–,–,–,
COc1ccc(OC(F)(F)F)cc1CC1(C)C(=O)Nc2ccc(-c3ccsc3)cc21 (centres undefined),·,·,·,–,·,–,·,·,
CC1=NOC(=O)/C1=C\c1ccc(-c2ccc(Cl)cc2Cl)o1,80.0,–,27.9,–,99.2,–,–,–,NTR1 ag conf=–
CC(C)C(=O)Nc1cccc(-c2nc3ccccc3o2)c1,–,–,25.7,–,–,–,–,–,
O=C(NC(Cc1ccccc1)C(=O)Oc1ccc2c(C(F)(F)F)cc(=O)oc2c1)OCc1ccccc1 (centres undefined),·,58.6,39.3,–,–,70.8,32.3,67.2,TLR9-MyD88 conf=33.9;BLA counter=–;TLR9 CHO tox=–
SMILES,NTR1 ag,TLR9-MyD88 block,TLR4 MyD88 comp,ABHD5 PLIN5 PPI,Beta2AR agonist,NOD2 RIPK2 PPI,TLR4 MyD88 cnf,BLA inh HeLa,others
COC(=O)c1ccc(-c2nc(CN3CCN(C(=O)c4ccco4)CC3)c(C)o2)cc1,·,–,·,–,·,–,·,·,
O=[N+]([O-])c1ccc(N/N=C\c2ccccc2OCc2ccccc2)cc1,–,31.2,28.5,–,–,–,–,49.7,TLR9-MyD88 conf=22.0;BLA counter=–;TLR9 CHO tox=–
CC1CC(=O)c2c(cc3c(-c4c(O)cc(O)c5c(O)c6c(cc45)OC(C)CC6=O)c(O)cc(O)c3c2O)O1 (centres undefined),–,–,41.9,–,–,22.8,43.8,64.7,
O=[N+]([O-])c1nccn1CCCCCCN1CCOCC1,·,·,·,–,·,–,·,·,
Cc1ccc(NC(=O)C(C)Sc2nnc3n2CCCCC3)cc1S(=O)(=O)N1CCOCC1 (centres undefined),·,–,·,–,·,–,·,·,
O=C(O)c1cccc(Cn2c(Cl)c(/C=N/NC(=O)c3ccc(O)cc3)sc2=O)c1,–,–,·,–,–,–,·,·,
Cc1ccc(Cl)cc1-c1cc(C(=O)N2CCc3ccccc3C2)[nH]n1,·,·,·,–,·,–,·,·,
CCN(CC)c1ccc2cc(NC(=O)CCC(=O)O)c(=O)oc2c1,–,68.3,58.0,–,–,78.8,60.8,82.6,TLR9-MyD88 conf=49.6;BLA counter=56.7;TLR9 CHO tox=–
COc1cc2c3nnc(-c4ccc(F)cc4)c-3cn(Cc3ccccc3F)c2cc1OC,·,–,62.4,–,–,–,44.1,84.3,
OCCNc1c2ccccc2nc2c(F)c(F)c(F)c(F)c12,·,31.9,69.4,–,–,–,83.8,106.7,TLR9-MyD88 conf=42.7;BLA counter=–;TLR9 CHO tox=82.1
COc1ccc(C=CC(=O)c2ccc(OC)c(OC)c2)cc1O,·,–,·,–,·,–,·,·,
COc1ccc(C(=O)Oc2cccc(Nc3ncnc4ccccc34)c2)cc1OC,–,–,–,–,–,–,·,·,
CN(C(=O)COC(=O)c1ccc[nH]c1=O)C1CCCCC1,–,–,–,–,–,–,·,·,
CC(C)[C@H](N)C(=O)N[C@H]1CCC2C3CC=C4C[C@@H](O)CC[C@]4(C)C3CC[C@@]21C (some centres undefined),·,–,·,–,·,–,·,·,
Cn1c(=O)c(NCCO)c2c3c(cccc31)C(=O)c1ccccc1-2,–,–,–,–,–,–,·,·,
